Measured values published in PubChem BioAssay AID1159580 (chemical genetic matrix, 2015).
The campaign covered roughly 5,500 compounds. About 2,000 (36%) were called active. Roughly 18% stayed inconclusive and do not appear here. Rule as the data show it: active = normalized growth mostly below about 0.91 (no sharp cut-off); inconclusive = no clear call, values can overlap the other calls; inactive = mostly above about 0.92. This is one part of the list.

Assay: chemical genetic growth profiling, strain panel (AID 1159580);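 also: tested at 20 µM; growth read once vehicle control cultures reached saturation at 30 °C; 1 = growth at the plate median or of vehicle wells; lower values mean less growth of the strain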
Details: growth OD

Measured: normalized growth

CCCN(CCC)c1c([N+](=O)[O-])cc(C(F)(F)F)cc1[N+](=O)[O-]
inactive: S. cerevisiae deletion strains, locus YJR075W, strain HOC1, hits give low values 0.994 | S. cerevisiae deletion strains, locus YKL009W, strain mrt4, hits give low values 1.03 | S. cerevisiae deletion strains, locus YKL068W, hits give low values 1.01 | S. cerevisiae deletion strains, locus YKL085W, strain MDH1 (second series), hits give low values 1 | S. cerevisiae deletion strains, locus YKL085W, strain MDH1, hits give low values 1 | S. cerevisiae deletion strains, locus YKL160W, strain elf1, hits give low values 1 | S. cerevisiae deletion strains, locus YKL190W, strain CNB1, hits give low values 1.01 | S. cerevisiae deletion strains, locus YKR001C, strain vps1, hits give low values 1.03 | S. cerevisiae deletion strains, locus YKR026C, strain gcn3, hits give low values 0.97 | S. cerevisiae deletion strains, locus YKR091W, strain srl3, hits give low values 0.999 | S. cerevisiae deletion strains, locus YLL001W, strain dnm1, hits give low values 0.999 | S. cerevisiae deletion strains, locus YLL026W, hits give low values 0.999 | S. cerevisiae deletion strains, locus YLL041C, strain sdh2, hits give low values 1 | S. cerevisiae deletion strains, locus YLR027C, strain aat2, hits give low values 1.01 | S. cerevisiae deletion strains, locus YLR039C, strain RIC1, hits give low values 0.99 | S. cerevisiae deletion strains, locus YLR058C, strain SHM2, hits give low values 1 | S. cerevisiae deletion strains, locus YLR102C, strain apc9, hits give low values 1.01 | S. cerevisiae deletion strains, locus YLR113W, strain HOG1, hits give low values 1.02 | S. cerevisiae deletion strains, locus YLR221C, strain rsa3, hits give low values 1 | S. cerevisiae deletion strains, locus YLR258W, strain gsy2, hits give low values 0.984 | S. cerevisiae deletion strains, locus YLR262C, strain YPT6 (second series), hits give low values 0.989 | S. cerevisiae deletion strains, locus YLR262C, strain YPT6, hits give low values 1.04 | S. cerevisiae deletion strains, locus YLR268W, strain sec22, hits give low values 1.02 | S. cerevisiae deletion strains, locus YLR320W, strain mms22, hits give low values 1.01 | S. cerevisiae deletion strains, locus YLR330W, strain CHS5, hits give low values 1.02 | S. cerevisiae deletion strains, locus YLR342W, strain FKS1 (second series), hits give low values 1.04 | S. cerevisiae deletion strains, locus YLR342W, strain FKS1, hits give low values 1.04 | S. cerevisiae deletion strains, locus YLR357W, strain rsc2, hits give low values 1.13 | S. cerevisiae deletion strains, locus YLR370C, strain arc18, hits give low values 1 | S. cerevisiae deletion strains, locus YLR371W, strain rom2, hits give low values 1.02 | S. cerevisiae deletion strains, locus YLR384C, strain iki3, hits give low values 1.02 | S. cerevisiae deletion strains, locus YLR418C, strain cdc73, hits give low values 1 | S. cerevisiae deletion strains, locus YML016C, strain PPZ1, hits give low values 0.982 | S. cerevisiae deletion strains, locus YML032C, strain rad52, hits give low values 1.02 | S. cerevisiae deletion strains, locus YML120C, strain ndi1, hits give low values 0.985 | S. cerevisiae deletion strains, locus YML124C, strain tub3, hits give low values 1.02 | S. cerevisiae deletion strains, locus YMR058W, strain fet3, hits give low values 0.989 | S. cerevisiae deletion strains, locus YMR078C, strain ctf18, hits give low values 1.02 | S. cerevisiae deletion strains, locus YMR125W, strain sto1, hits give low values 1.01 | S. cerevisiae deletion strains, locus YMR129W, hits give low values 1.01 | S. cerevisiae deletion strains, locus YMR205C, strain PFK2, hits give low values 0.977 | S. cerevisiae deletion strains, locus YMR223W, strain ubp8, hits give low values 1.01 | S. cerevisiae deletion strains, locus YMR231W, strain pep5, hits give low values 1.01 | S. cerevisiae deletion strains, locus YMR263W, strain SAP30, hits give low values 0.984 | S. cerevisiae deletion strains, locus YMR307W, strain GAS1, hits give low values 0.973 | S. cerevisiae deletion strains, locus YNL067W, strain RPL9B, hits give low values 1.01 | S. cerevisiae deletion strains, locus YNL071W, strain lat1, hits give low values 1 | S. cerevisiae deletion strains, locus YNL128W, strain TEP1, hits give low values 1 | S. cerevisiae deletion strains, locus YNL153C, strain GIM3, hits give low values 0.995 | S. cerevisiae deletion strains, locus YNL183C, strain NPR1, hits give low values 0.915 | S. cerevisiae deletion strains, locus YNL209W, strain ssb2, hits give low values 1.02 | S. cerevisiae deletion strains, locus YNL233W, strain BNI4, hits give low values 0.981 | S. cerevisiae deletion strains, locus YNL248C, strain rpa49, hits give low values 1.04 | S. cerevisiae deletion strains, locus YNL250W, strain rad50, hits give low values 1.01 | S. cerevisiae deletion strains, locus YNL271C, strain bni1, hits give low values 1.01 | S. cerevisiae deletion strains, locus YNL298W, strain CLA4, hits give low values 1.02 | S. cerevisiae deletion strains, locus YNL307C, strain MCK1, hits give low values 1.01 | S. cerevisiae deletion strains, locus YNL322C, strain KRE1 (second series), hits give low values 1 | S. cerevisiae deletion strains, locus YNL322C, strain KRE1, hits give low values 1 | S. cerevisiae deletion strains, locus YNR049C, strain mso1, hits give low values 1.02 | S. cerevisiae deletion strains, locus YNR052C, strain pop2, hits give low values 1.02 | S. cerevisiae deletion strains, locus YOL006C, strain TOP1, hits give low values 1.01 | S. cerevisiae deletion strains, locus YOL012C, strain htz1 0.879 | S. cerevisiae deletion strains, locus YOL147C, strain pex11, hits give low values 1.01 | S. cerevisiae deletion strains, locus YOR001W, strain rrp6, hits give low values 1.01 | S. cerevisiae deletion strains, locus YOR061W, strain CKA2, hits give low values 1 | S. cerevisiae deletion strains, locus YOR069W, strain VPS5, hits give low values 0.998 | S. cerevisiae deletion strains, locus YOR070C, strain gyp1, hits give low values 0.993 | S. cerevisiae deletion strains, locus YOR080W, strain dia2, hits give low values 1.01 | S. cerevisiae deletion strains, locus YOR083W, strain WHI5, hits give low values 1.01 | S. cerevisiae deletion strains, locus YOR106W, strain vam3, hits give low values 1.02 | S. cerevisiae deletion strains, locus YOR136W, strain idh2, hits give low values 1.02 | S. cerevisiae deletion strains, locus YOR144C, strain elg1, hits give low values 1.02 | S. cerevisiae deletion strains, locus YOR184W, strain ser1, hits give low values 1.02 | S. cerevisiae deletion strains, locus YOR231W, strain MKK1, hits give low values 0.986 | S. cerevisiae deletion strains, locus YOR265W, strain rbl2, hits give low values 1.01 | S. cerevisiae deletion strains, locus YOR270C, strain vph1, hits give low values 0.993 | S. cerevisiae deletion strains, locus YOR290C, strain snf2, hits give low values 0.987 | S. cerevisiae deletion strains, locus YOR316C, strain cot1, hits give low values 1.01 | S. cerevisiae deletion strains, locus YPL051W, strain arl3, hits give low values 1.01 | S. cerevisiae deletion strains, locus YPL055C, strain LGE1, hits give low values 1.06 | S. cerevisiae deletion strains, locus YPL078C, strain atp4, hits give low values 0.968 | S. cerevisiae deletion strains, locus YPL106C, strain sse1, hits give low values 1.05 | S. cerevisiae deletion strains, locus YPL240C, strain hsp82, hits give low values 0.988 | S. cerevisiae deletion strains, locus YPL241C, strain CIN2, hits give low values 1.01 | S. cerevisiae deletion strains, locus YPL256C, strain CLN2, hits give low values 0.961 | S. cerevisiae deletion strains, locus YPR119W, strain clb2, hits give low values 1.01 | S. cerevisiae deletion strains, locus YPR141C, strain kar3, hits give low values 1 | S. cerevisiae deletion strains, locus YPR163C, strain tif3, hits give low values 1.02 | S. cerevisiae deletion strains, locus YPR167C, strain met16, hits give low values 1.01 | S. cerevisiae deletion strains, strain wtn01, hits give low values 1.02 | S. cerevisiae strains, strain wild type, hits give low values 1.01
